Drawing on PubChem BioAssay (NCI), this text covers growth for 40 compounds.

Molecules are shown by their SMILES. Compounds without any hit were thinned out: in the full panel of roughly 83,000, 20% have a hit.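 Results are percent growth after 48 hours of single-concentration exposure. 100 means growth as in untreated cells, lower positive values show inhibition; negative values down to -100 show cell death.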 A number with no mark means an inactive call. Activity calls are given as the source filed them.

The assay deals with NCI-H23 lung. Put plainly: NCI-60 one-dose screen, 48 h (100 = growth as untreated, 0 = no growth, -100 = all killed). Conditions: 10 µM unless noted. The procedure:
Growth inhibition of the NCI-H23 human Non-Small Cell Lung tumor cell line is measured as a screen for anti-cancer activity. Cells are grown in 96 well plates and exposed to the test compound for 48 hours. Compounds are tested at a single concentration, which is 10^-5 M for most compounds. The reported endpoint is percent growth (GI% or GIPRCNT), where numbers from 0 - 100% represent growth inhibition, and numbers from -100% - 0 represent cell death. For example, a value of 40 represents 60% growth inhibition. A value of 0 means no net growth occurred over the course of the experiment. A value of -40 indicates 40% of cells at the beginning of the experiment died by the end of the experiment. A value of -100 means all cells are dead at the end of the experiment.
NCI-60 Human Tumor Cell Lines Screen was performed using the standard one-dose NCI protocol, which is described in more detail at https://dtp.cancer.gov/discovery_development/nci-60/default.htm.
Compounds with GIPRCNT values below 10 were considered active. Activity score was based on GIPRCNT using the following formula: […]
Score is 0 for GIPRCNT values of 100 or above, 50 for GIPRCNT values of 0, and 100 for GIPRCNT values of -100.
For `CCc1ccccc1-n1c(-c2ccc(Cl)cc2)cc(-c2ccc(OC)cc2)c(C#N)c1=O`, the growth was 102%.

Consider `NCCCNc1nc2ccccc2c2c(=O)c3cccc(Cl)c3sc12`, for which the growth was 44.7%.

`N#C/C(=C\c1ccc(-c2ccccc2F)o1)c1nc(-c2ccco2)cs1`: the growth is 85.5%.

On to `Cc1ccc2nc(NC(=O)CSc3nc(Nc4ccc([N+](=O)[O-])cc4)c(C#N)c(-c4ccccc4)n3)sc2c1`, for which the growth was 99.6%.

For `COC(=O)CCC1=C(C)C2=NC1=CC1=NC(=CC3=NC(=Cc4[nH]c(/c(=C(/C)O)c4C)=C2)C(C(C)=O)=C3C)C(C)=C1CCC(=O)OC`, the growth is 99.8%.

Take `Cc1c(O)cc(-c2cnc(N/N=C\c3ccc(Cl)cc3)s2)c(O)c1C`: the growth was 91.5%.

As to `O=c1cc(-c2ccc(Cl)cc2)[nH]c2ccccc12`, the growth is 83.2%.

For the compound `CCN1C(=O)N(CC)C2Nn3c(s/c(=C\c4ccc(Cl)cc4Cl)c3=O)=NC21` (stereo not given), the growth was 43.1%.

For `Cc1cc(C(=O)c2ccccc2)c(C)c2c1[nH]c1ccc(Cl)cc12`, the growth is 24.6%.

As to `CCOC(CN=Cc1cc(C)c2[nH]c3ccccc3c2c1C)OCC`, the growth was 97.7%.

Turning to `Cc1occc1-c1n[nH]c(=S)n1N1C(=O)CSC1=S`, the growth is 102%.

For `O=C(Nc1ccccc1)Nc1cccc(Oc2nnc(Cl)c3ccccc23)c1`, the growth was 32.7%.

Take `COC1=C(OC)C(=O)C(OC)=C(OC)C1=O`: the growth was 98.6%.

On to `COc1cccc(-c2nc3sccn3c2/C=C/C(=O)c2ccc(C(F)(F)F)cc2)c1`, for which the growth is 95%.

For `CC(C)(C)c1ccc(/C=C/C(=O)Nc2ccc(O)cc2)cc1`, the growth is 80.9%.

In the case of `O=c1c2cc(F)ccc2sc2c(Nc3cccnc3)nc3ccccc3c12`, the growth was 78.8%.

As to `O=C(Nc1ccc(-n2cc(-c3ccncc3)c(-c3ccc(Cl)c(O)c3)n2)cc1)N1CCOCC1`, the growth is 111%.

Consider `N#C/C(=C\c1ccc2c(c1)OCO2)n1nnc2cc(F)c(F)cc21`, for which the growth is 67.5%.

Regarding `C=CCOC1=CC(=O)c2ccccc2C1=O`, the growth is 50.6%.

In the case of `COc1ccc(/C=c2\nc3n(-c4ccccc4)c4nc5c6c(sc5c(=N)n4n-3c2=O)CCCC6)cc1`, the growth is 80.8%.

Consider `CC(C)C(NC(=O)C1(NC(=O)OCc2ccccc2)CCCC1)C(=O)O` (stereo not given), for which the growth is 99.6%.

Regarding `COc1cc(C2CC(c3cc(OC)c(OCCCOc4ccc(-n5c(/C=C/c6ccccc6)nc6ccccc6c5=O)cc4)c(OC)c3)=NO2)cc(OC)c1OC` (stereo not given), the growth was 112%.

On to `CCCCCc1nc2c(c3c1CCCC3)CCCC2`, for which the growth was 73.4%.

`Cc1cc(NCCCCNc2ccnc3cc(Cl)ccc23)nc(Nc2ccc(C(=O)N3CCCCC3)cc2)n1`: the growth is 41.3%.

In the case of `Cc1ccc2nc(NC(=O)CSc3nc(-c4ccccc4)c(C#N)c(=O)n3Cc3ccccc3)sc2c1`, the growth was 85.9%.

On to `CSc1n(Cc2ccc3ccccc3c2)c(C)c[n+]1Cc1ccc2ccccc2c1`, for which the growth was -50.8% (active).

Take `CCOC(=O)c1ccc(N2NC(=O)/C(=C/c3ccc([N+](=O)[O-])o3)C2=O)cc1`: the growth was 108%.

`O=C1Nc2ccc(F)cc2C12Nc1cc(Cl)ccc1S2` (stereo not given): the growth is 80.1%.

Regarding `COC(=O)[C@]12CC[C@@H](C)[C@H](C)[C@@H]1C1=CC[C@@H]3[C@@]4(C)C(C=O)=C[C@@](C)(COC(C)=O)[C@@H]4C(=O)C[C@@]3(C)[C@]1(C)CC2`, the growth was 34.2%.

For the compound `COc1ccc(-c2cc(-c3cc(OC)c(OC)c(OC)c3)c(C#N)c(N3CCOCC3)n2)cc1O`, the growth is -6.35% (active).

Regarding `COC(=O)[C@]12CC[C@@H](C)[C@H](C)[C@@H]1C1=CC[C@@H]3[C@@]4(C)C(C=O)=C[C@@](C)(COC(C)=O)C4=CC[C@@]3(C)[C@]1(C)CC2`, the growth was 7.56% (active).

Consider `COc1ccc(N2CCN(c3nc(-c4cc(OC)c(OC)c(OC)c4)nc4ccccc34)CC2)cc1`, for which the growth is 81.1%.

As to `CCN1CCN(c2cc(C)nc(NCc3cc(Nc4ccnc5cc(Cl)ccc45)ccc3F)n2)CC1`, the growth was 56%.

On to `CCCCCCCCCCN(CCCCCCCCCC)CC(=O)c1ccc2cc(Br)c3ccccc3c2c1`, for which the growth was 47.4%.

As to `Cn1c(=O)c2c(nc(Cl)n2CCl)n(C)c1=O`, the growth is 3.75% (active).

As for `CCCc1cc2c(=O)c(C(=O)OC)c[nH]c2cc1N(CC)CC`, the growth is 102%.

For the compound `COc1ccc(C2=NN(C(=O)c3cc(OC)c(OC)c(OC)c3)C(c3ccc(Cl)cc3)C2)cc1OC` (stereo not given), the growth was -7.6% (active).

Consider `Cc1ccc(-c2cc3c(cc2O)C2CCCCC2(N2CCOCC2)O3)cc1` (stereo not given), for which the growth was 94.8%.

In the case of `Cn1c(-c2c(N)n(Cc3ccc(C(F)(F)F)cc3)c3nc(C#N)c(C#N)nc23)nc2ccccc21`, the growth was 1.21% (active).

On to `CCCCNC(=O)Oc1ccc2c(=O)c3sc4c(=O)c5ccccc5c(=O)c4c3c(=O)c2c1`, for which the growth was -47.6% (active).
